# Laboratory results taken from PubChem BioAssay (Tox21).
# “And” between values parts separate entries of the source, which are not always exact repeats. Equal values may be shown once. Results filed as inconclusive are left out. A structure can be active in one record and inactive in another. The source made the active and inactive calls. Unless noted, calls come from the whole dose curve; as a rule, active = well fitted curve in the direction sought with a large enough effect in the repeat runs; inconclusive = weak or mixed curves; inactive = no such curve, though single readings can be large; an effect the other way counts as inactive or inconclusive.
# Assays:
# [1] = qHTS assay to identify small molecule agonists of H2AX (AID 1224845; active = well fitted activation curve with a large enough effect in the signal ratio in the repeat runs, not every such curve was filed as active; the % refers to the signal ratio; note: potency is the fitted concentration of half-maximal effect)
# How it was run: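 Wild-type CHO-K1 cells plated overnight, then exposed 3 hr at 37C to compounds at 15 concentrations (0.76% DMSO). Lysed, then HTRF anti-pH2AX(S139)-cryptate/anti-H2AX-d2 detection after 24 hr at room temperature; emissions 665 and 620 nm.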
# [2] = qHTS assay to identify small molecule antagonists of the estrogen related receptor (ERR) signaling pathway from Tox21 library (AID 1224848); note: nearly all actives have a fitted effect of over 50% in size; note: potency is the fitted concentration of half-maximal effect
# How it was run: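 Screening used an ERR reporter line supplied by NTP, exposed for 18 h at 37 C to library compounds delivered in DMSO. Signal was luciferase luminescence developed with ONE-Glo at room temperature for 30 min.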
# [3] = qHTS assay to identify small molecule agonists of the estrogen related receptor (ERR) signaling pathway from Tox21 library (AID 1224849; calls by dose curve; note: % is set by controls: 0 for no effect and ±100 for the full control effect; nearly all actives have a fitted effect of over 15% in size); conditions: ERR reporter cell line, ONE-Glo luciferase, 18 h
# How it was run: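 ERR reporter cells (NTP line) pre-incubated 6 hours at 37 C, then exposed to compounds for 18 hours at 37 C. ONE-Glo luciferase luminescence was read after 30 minutes at room temperature.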
# [4] = qHTS RealTime-Glo MT Cell Viability Assay in HepG2 cells - 24 hour (AID 1224867); note: nearly all actives have a fitted effect of over 50% in size; note: potency is the fitted concentration of half-maximal effect
# How it was run: (§1)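 Real-time, nonlytic viability: 600 HepG2 cells/well mixed with NanoLuc enzyme plus prosubstrate; 5 h settle, compound (DMSO) added by pintool; luminescence monitored over 40 h at 37 C.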
# [5] = qHTS RealTime-Glo MT Cell Viability Assay in HEK293 cells - 32 hour (AID 1224868); note: nearly all actives have a fitted effect of over 50% in size; note: potency is the fitted concentration of half-maximal effect
# How it was run: (§2)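 Cells + reagent dispensed (600 cells/well, HEK293) → 5 h at 37 C/5% CO2 → 23 nL compound in DMSO pinned → 40 h at 37 C → luminescence read at 0, 8, 16, 24, 32, 40 h.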
# [6] = A CellTox Green Cytotoxicity Assay to monitor cytotoxicity in HEK293 cells - 0 hour (AID 1224869); note: % is set by controls: 0 for no effect and ±100 for the full control effect; nearly all actives have a fitted effect of over 50% in size
# How it was run: (§3)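 HEK293 cells, 600/well, were preincubated 5 hours and then exposed to compounds at 37 C for up to 40 hours. A cell-impermeant cyanine dye staining dead-cell DNA was read by fluorescence at 0, 8, 16, 24, 32 and 40 h time points.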
# [7] = qHTS RealTime-Glo MT Cell Viability Assay in HepG2 cells - 40 hour (AID 1224870); note: nearly all actives have a fitted effect of over 50% in size; note: potency is the fitted concentration of half-maximal effect
# How it was run: (§4)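 HepG2 cells mixed with RealTime-Glo MT reagents (NanoLuc plus cell-permeant prosubstrate) were seeded at 600 cells/well, incubated 5 h at 37 C/5% CO2, then pinned with compounds in DMSO; nonlytic luminescence tracked viability during 40 h treatment.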
# [8] = A CellTox Green Cytotoxicity Assay to monitor cytotoxicity in HEK293 cells - 40 hour (AID 1224871); note: nearly all actives have a fitted effect of over 45% in size; note: potency is the fitted concentration of half-maximal effect
# How it was run: as §3
# [9] = qHTS RealTime-Glo MT Cell Viability Assay in HEK293 cells - 40 hour (AID 1224874); conditions: RealTime-Glo luminescence; max response: stronger effect = lower value; note: nearly all actives have a fitted effect of over 50% in size; note: potency is the fitted concentration of half-maximal effect; for max response: % is set by controls: 0 for no effect and ±100 for the full control effect
# How it was run: (§5)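 600 cells/well were plated with the nonlytic NanoLuc/prosubstrate reagent, pre-incubated 5 h, then given 23 nL of compound in DMSO. Incubation at 37 C for 40 h, with luminescence from viable-cell-reduced substrate read repeatedly from 0 h.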
# [10] = A CellTox Green Cytotoxicity Assay to monitor cytotoxicity in HepG2 cells - 16 hour (AID 1224876); note: nearly all actives have a fitted effect of over 45% in size; note: potency is the fitted concentration of half-maximal effect
# How it was run: (§6)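 HepG2 cells, 600/well, preincubated 5 h with CellTox Green dye, then exposed to Tox21 compounds in DMSO at 37 C for up to 40 h. Dead-cell DNA fluorescence read at the indicated time point.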
# [11] = qHTS RealTime-Glo MT Cell Viability Assay in HepG2 cells - 32 hour (AID 1224877); note: nearly all actives have a fitted effect of over 55% in size; note: potency is the fitted concentration of half-maximal effect
# How it was run: as §1
# [12] = A CellTox Green Cytotoxicity Assay to monitor cytotoxicity in HepG2 cells - 40 hour (AID 1224879); note: nearly all actives have a fitted effect of over 40% in size; note: potency is the fitted concentration of half-maximal effect
# How it was run: as §6
# [13] = qHTS RealTime-Glo MT Cell Viability Assay in HEK293 cells - 0 hour (AID 1224880); note: top concentration of the series differs between compounds; % is set by controls: 0 for no effect and ±100 for the full control effect; nearly all actives have a fitted effect of over 45% in size
# How it was run: as §5
# [14] = qHTS assay to identify small molecule agonists of the hypoxia (HIF-1) signaling pathway - cell viability counter screen (AID 1224844; calls by dose curve; note: nearly all actives have a fitted effect of over 50% in size; note: potency is the fitted concentration of half-maximal effect)
# How it was run: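 HRE-bla ME-180 cells, 2,000/well in 0.5% dialyzed FBS medium, treated 17 h at 37C with compounds. Viability read in the same wells as the bla reporter, by CellTiter-Glo luminescence after 30 min at room temperature.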
# [15] = qHTS assay to identify small molecule agonists of H2AX - cell viability counter screen (AID 1224847; calls by dose curve; note: nearly all actives have a fitted effect of over 30% in size; note: potency is the fitted concentration of half-maximal effect)
# How it was run: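 Wild-type CHO-K1 cells (10% FBS medium) were plated overnight at 37C, exposed to compounds at 15 concentrations for 3 hr at 37C (0.76% DMSO final), and viability was read as CellTiter-Glo luminescence after 30 min at room temperature.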
# [16] = qHTS RealTime-Glo MT Cell Viability Assay in HepG2 cells - 8 hour (AID 1224873); note: nearly all actives have a fitted effect of over 55% in size; note: potency is the fitted concentration of half-maximal effect
# How it was run: as §4
# [17] = A CellTox Green Cytotoxicity Assay to monitor cytotoxicity in HEK293 cells - 24 hour (AID 1224875); note: nearly all actives have a fitted effect of over 45% in size; note: potency is the fitted concentration of half-maximal effect; for activity change: % is set by controls: 0 for no effect and ±100 for the full control effect
# How it was run: as §3
# [18] = A CellTox Green Cytotoxicity Assay to monitor cytotoxicity in HepG2 cells - 24 hour (AID 1224878); note: nearly all actives have a fitted effect of over 45% in size; note: potency is the fitted concentration of half-maximal effect; for Cytotoxicity: % is set by controls: 0 for no effect and ±100 for the full control effect
# How it was run: as §6
# [19] = qHTS RealTime-Glo MT Cell Viability Assay in HEK293 cells - 16 hour (AID 1224872); note: nearly all actives have a fitted effect of over 50% in size; note: potency is the fitted concentration of half-maximal effect
# How it was run: as §2
smiles,measurement,setting,value
C=CC(=O)OCCCCCCOC(=O)C=C,Potency,[1],114 µM (active)
same,Potency,[2],inactive
same,"activity change, positive = activation",[3]; at 92.4 µM (top of the series),-0.87% (active) and -57.5% (active)
same,Potency,[4],inactive and 43.6 µM (active)
same,Potency,[5],49 µM (active)
same,Potency,[6],inactive
same,Potency,[7],inactive
same,Potency,[8],54.9 µM (active)
same,Potency,[9],49.6 µM (active) and 43.6 µM (active)
same,Potency,[10],inactive
same,Potency,[11],inactive and 49 µM (active)
same,Potency,[12],inactive and 54.9 µM (active)
same,Potency,[13],inactive
CCCCCCCCCCCCCC[P+](CCCC)(CCCC)CCCC,Potency,[14],21.8 µM (active) and 21.9 µM (active)
same,Potency,[15],3.99 µM (active) and 31.8 µM (active)
same,Potency,[4],21.8 µM (active) and 13.8 µM (active)
same,Potency,[5],173 nM (active) and 219 nM (active)
same,Potency,[6],inactive
same,Potency,[8],13.7 µM (active) and 17.4 µM (active)
same,Potency,[16],38.7 µM (active) and 17.4 µM (active)
same,Potency,[9],137 nM (active) and 174 nM (active)
same,Potency,[17],12.2 µM (active) and 17.4 µM (active)
same,Potency,[10],21.8 µM (active) and 19.5 µM (active)
same,Potency,[18],21.8 µM (active) and 15.5 µM (active)
same,Potency,[12],19.4 µM (active) and 17.4 µM (active)
same,Potency,[13],inactive
CC(=O)N[C@@H](CS)C(=O)O,Potency,[14],inactive
same,Potency,[15],inactive
same,Potency,[4],inactive
same,Potency,[5],inactive
same,Potency,[6],inactive
same,Potency,[7],inactive
same,Potency,[8],inactive
same,Potency,[16],inactive
same,max response,[9],3.06% (inactive) and 6.4% (inactive)
same,Potency,[17],inactive
same,Potency,[10],inactive
same,Potency,[18],inactive
same,Potency,[12],inactive
same,Potency,[13],inactive
OCCOCCN1CCN(C(c2ccccc2)c2ccc(Cl)cc2)CC1 (stereo not given),Potency,[14],9.64 µM (active)
same,Potency,[15],125 µM (active) and inactive
same,Potency,[5],6.08 µM (active) and inactive
same,Potency,[6],inactive
same,Potency,[8],54.2 µM (active) and inactive
same,Potency,[19],9.64 µM (active) and inactive
same,Potency,[16],inactive
same,Potency,[9],7.66 µM (active)
same,max response,[9],-17.5% (inactive)
same,Potency,[17],inactive
same,Potency,[10],38.4 µM (active) and inactive
same,Potency,[11],48.3 µM (active) and inactive
same,Potency,[18],38.4 µM (active) and inactive
same,Potency,[12],38.4 µM (active)
same,Potency,[13],inactive
CN(C)c1ccc(C(=C2C=CC(=[N+](C)C)C=C2)c2ccccc2)cc1,Potency,[14],11 µM (active) and 5.35 µM (active)
same,Potency,[2],596 nM (active) [middle of 4 runs]
same,"activity change, positive = activation",[3]; at 42.5 µM (top of the series),-66.6% (inactive) and -76.7% (inactive) and -71.5% (inactive)
same,"activity change, positive = activation",[3]; at 92.4 µM (top of the series),-71.3% (inactive)
same,Potency,[5],2.13 µM (active) [middle of 4 runs]
same,Potency,[6],inactive
same,Potency,[8],17.4 µM (active) and 9.52 µM (active) and 10.7 µM (active)
same,Potency,[19],3.01 µM (active) [middle of 4 runs]
same,Potency,[16],17.4 µM (active) and 21.3 µM (active) and 19 µM (active)
same,Potency,[9],1.34 µM (active) [middle of 4 runs]
same,Potency,[17],19.5 µM (active) [middle of 4 runs]
same,Potency,[10],9.77 µM (active) and 9.52 µM (active) and 7.56 µM (active)
same,Potency,[11],7.56 µM (active) [middle of 4 runs]
same,Potency,[18],6.74 µM (active) [middle of 4 runs]
same,Potency,[13],inactive
CCc1ccc(C(c2ccc(CC)cc2)C(Cl)Cl)cc1,Potency,[14],inactive
same,Potency,[4],inactive
same,Potency,[6],inactive
same,Potency,[7],inactive
same,Potency,[16],inactive
same,Potency,[10],inactive
same,Potency,[11],inactive
same,Potency,[18],inactive
same,Potency,[12],inactive
same,Potency,[13],inactive
Cc1ccc(-c2cc(C(F)(F)F)nn2-c2ccc(S(N)(=O)=O)cc2)cc1,Potency,[14],48.8 µM (active) and 54.9 µM (active) and inactive
same,Potency,[2],27.2 µM (active) and 61.1 µM (active)
same,"activity change, positive = activation",[3]; at 42.5 µM (top of the series),-20.4% (inactive)
same,"activity change, positive = activation",[3]; at 92.4 µM (top of the series),-66.1% (inactive) and -48.6% (inactive)
same,Potency,[5],38.7 µM (active) and 30.9 µM (active)
same,Potency,[6],inactive
same,Potency,[7],49 µM (active) and inactive
same,Potency,[8],54.7 µM (active) and 54.9 µM (active) and inactive
same,Potency,[16],48.8 µM (active) and 49 µM (active) and inactive
same,Potency,[9],21.8 µM (active) and 30.9 µM (active)
same,Potency,[17],inactive
same,Potency,[11],49 µM (active) and inactive
same,Potency,[18],19.4 µM (active) and 49 µM (active)
same,Potency,[12],48.8 µM (active) and 49 µM (active)
same,Potency,[13],inactive
